In the supplement of paper PMC12067093, “Discovery and optimisation of a covalent ligand for TRIM25 and its application to targeted protein ubiquitination” (Chemical Science, 2025):
About 21,000 targets were measured; listed, in parts, are those with the largest changes and a random draw of the rest.

Compound: Cc1cc(ccc1-c1ccccc1)C(=O)N1CCCN(CC1)C(=O)CCl [compound 10]
Test: probe-labelled cysteine peptide fold change vs DMSO (competition) (log2 fold change); higher = less target engagement (more negative = stronger competition)
Conditions: THP-1, incubation time: 4 h
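Note: competitive profiling in live THP-1 cells: cysteine peptides tagged with an iodoacetamide desthiobiotin (IA-DTB) probe, intensity after compound treatment relative to DMSO-treated cells.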

Target	probe-labelled cysteine peptide fold change (10 µM)	probe-labelled cysteine peptide fold change (50 µM)
DCP2_Q8IU60_391_KLQDNFETDAVYDLPSSSEDQLLEHAEGQPVACNGHCK (UniProt Q8IU60)	-0.353	-1.7
DDX24_Q9GZR7_599_SLVFANSISCIK (UniProt Q9GZR7)	0.147	0.498
CPVL_Q9H3G5_320_CTEPEDQLYYVK (UniProt Q9H3G5)	-0.128	-0.131
DCLRE1C_Q96SD1_34_AYFLSHCHK (UniProt Q96SD1)	-0.0775	-0.167
CTDP1_Q9Y5B0_277_ILSRDECIDPFSK (UniProt Q9Y5B0)	-0.0626	-0.31
DHX57_Q6P158_644_LLYCTTGVLLR<|>DHX29_Q7Z478_678_LLYCTTGVLLR (UniProt Q7Z478+Q6P158)	-0.0914	0.172
CPNE1_Q99829_4+14_AHCVTLVQLSISCDHLIDK (UniProt Q99829)	-0.148	-0.173
CRYL1_Q9Y2S2_125_VILSSSTSCLMPSK (UniProt Q9Y2S2)	-0.0791	-0.537
DHX16_O60231_932_VEVGLSSCQGDYIR (UniProt O60231)	-0.184	0.119
CNN2_Q99439_215_CASQVGMTAPGTR (UniProt Q99439)	-0.0958	-0.449
DNAJA3_Q96EY1_236_EFTVNIMDTCER (UniProt Q96EY1)	-0.1	-0.195
CTSZ_Q9UBR2_179_ECHAIR (UniProt Q9UBR2)	0.892	2.23
DGLUCY_Q7Z3D6_316_GIGHLLCK (UniProt Q7Z3D6)	-0.0414	0.0827
CSRP1_P21291_167_GLESTTLADKDGEIYCK (UniProt P21291)	-0.0814	-1.06
DHX30_Q7L2E3_346_RPCTIQVPEPILR (UniProt Q7L2E3)	-0.647	-1.7
CYBB_P04839_369_IVGDWTEGLFNACGCDK (UniProt P04839)	-0.0879	0.149
COG1_Q8WTW3_318_LCSWFK (UniProt Q8WTW3)	-1.03	-2.3
CRYZL1_O95825_302_YLCILK (UniProt O95825)	-0.195	-0.442
DLEC1_Q9Y238_256_LEDSCR (UniProt Q9Y238)	0.773	1.66
CRELD2_Q6UXH1_166_QGDGSCR (UniProt Q6UXH1)	-0.195	-0.265
DHX30_Q7L2E3_673_GEPGGILCFLPGWQEIK (UniProt Q7L2E3)	0.357	0.169

Target	probe-labelled cysteine peptide fold change (10 µM)	probe-labelled cysteine peptide fold change (50 µM)
DCAF12_Q5T6F0_253_EDTNPDNCK (UniProt Q5T6F0)	-0.303	-0.538
CTSG_P08311_142_AQEGLRPGTLCTVAGWGR (UniProt P08311)	-0.0347	-0.0423
DIP2A_Q14689_6_GCPLEAAPLPAEVR (UniProt Q14689)	-0.41	-2.19
DDHD2_O94830_470_ESEFCSSSNTR (UniProt O94830)	-0.28	-0.538
DNM1L_O00429_446_IIQHCSNYSTQELLR (UniProt O00429)	-0.165	-0.0631
DDX27_Q96GQ7_259_DICACAATGTGK (UniProt Q96GQ7)	0.0194	-0.0602
DNAJB1_P25685_179_VSLEEIYSGCTK (UniProt P25685)	-0.0218	0.255
CXXC1_Q9P0U4_564_VPADEVCGCPLVR (UniProt Q9P0U4)	0.111	-0.109
CMIP_Q8IY22_363_NGCQQPCDR (UniProt Q8IY22)	-0.29	-1.18
COG1_Q8WTW3_625_LCQSLGELCPHLK (UniProt Q8WTW3)	-0.144	-0.347
DDX20_Q9UHI6_98_CGLDLIVQAK (UniProt Q9UHI6)	-0.0986	-0.579
CSE1L_P55060_344_NLFEDQNTLTSICEK (UniProt P55060)	-0.186	-0.107
DIAPH2_O60879_775_NEYDDLCEPEQFGVVMSSVK (UniProt O60879)	-0.117	0.261
COMT_P21964_241_GSSCFECTHYQSFLEYR (UniProt P21964)	0.0648	-0.0597
CRIP1_P50238_56_TLTSGGHAEHEGKPYCNHPCYAAMFGPK (UniProt P50238)	-0.447	-1.41
COPB1_P53618_248_CIYNLLQSSSPAVKYEAAGTLVTLSSAPTAIK (UniProt P53618)	0.0928	0.0416
DNMT1_P26358_353+356_CIQCGQYLDDPDLK (UniProt P26358)	0.138	-0.0723
COPE_O14579_212_CSPTLLLLNGQAACHMAQGR (UniProt O14579)	0.0619	0.054
DDX59_Q5T1V6_453_LFKPPVLVFVDCK (UniProt Q5T1V6)	-0.33	-1.68
DDX54_Q8TDD1_389_CSTLIVTDLAAR (UniProt Q8TDD1)	0.1	0.184
DCAF8_Q5TAQ9_256_FLPNSGDSTLAMCAR (UniProt Q5TAQ9)	-0.0556	-0.22

Target	probe-labelled cysteine peptide fold change (10 µM)	probe-labelled cysteine peptide fold change (50 µM)
COPA_P53621_1169_NPTDAYQLNYDMHNPFDICAASYR (UniProt P53621)	0.178	0.397
CTNND1_O60716_618_YQEAAPNVANNTGPHAASCFGAK (UniProt O60716)	-0.274	-0.78
DECR1_Q16698_86_GMTTLLSSLGAQCVIASR (UniProt Q16698)	0.251	0.213
CNBP_P62633_150_CGETGHVAINCSK (UniProt P62633)	-0.103	0.0483
DCAF12L1_Q5VU92_150_LAQDQQGCGIHAIELNPSK (UniProt Q5VU92)	-0.214	-0.239
DDX39A_O00148_62_AIVDCGFEHPSEVQHECIPQAILGMDVLCQAK (UniProt O00148)	0.144	0.0705
CSRP1_P21291_25_TVYFAEEVQCEGNSFHK (UniProt P21291)	2.29e-05	-0.0826
DENND4A_Q7Z401_35_PLEEEIHFNDACHK (UniProt Q7Z401)	-0.0984	-0.131
CTNNA1_P35221_461_MSASQLEALCPQVINAALALAAK (UniProt P35221)	0.108	0.332
CRIP2_P52943_150_DWHRPCLR (UniProt P52943)	0.923	1.04
CTNNB1_P35222_466_AGDREDITEPAICALR (UniProt P35222)	0.16	1.07
COX17_Q14061_23+24_KPLKPCCACPETK (UniProt Q14061)	-0.321	-2.25
DIS3L2_Q8IYB7_196_LSVCVSEK (UniProt Q8IYB7)	-0.124	0.0776
CNNM4_Q6P4Q7_220_IVQNCGTEK<|>CNNM2_Q9H8M5_293_IVQNCGTEK (UniProt Q9H8M5+Q6P4Q7)	-0.2	-0.279
CROT_Q9UKG9_166_MLFSTCK (UniProt Q9UKG9)	-0.0518	-0.0687
CORO7_P57737_790_TECDVREVELMR (UniProt P57737)	-0.178	-0.995
DGLUCY_Q7Z3D6-2_165_TTVPCVTHAGFCCPLVVTMRPIPK (UniProt Q7Z3D6)	0.017	-0.4
CTNNB1_P35222_520_NLALCPANHAPLR (UniProt P35222)	-0.273	1.23
CXXC1_Q9P0U4_38_KPDINCFMIGCDNCNEWFHGDCIR (UniProt Q9P0U4)	0.0402	-1.06
CSDE1_O75534_657_FQLCVLGQNAQTMAYNITPLR (UniProt O75534)	0.223	0.2
DKK2_Q9UBU2_214_ICKPVLHQGEVCTK (UniProt Q9UBU2)	-0.0653	-0.0474

Target	probe-labelled cysteine peptide fold change (10 µM)	probe-labelled cysteine peptide fold change (50 µM)
DHX9_Q08211_608+612_KDKDDDGGEDDDANCNLICGDEYGPETR (UniProt Q08211)	-0.761	-0.243
CUL3_Q13618_462+464_LKTECGCQFTSK (UniProt Q13618)	-0.0794	-1.31
CMTM3_Q96MX0_38_AFLCSLK (UniProt Q96MX0)	-0.91	-3.05
DDAH2_O95865_220_AMAVLTDHPYASLTLPDDAAADCLFLRPGLPGVPPFLLHR (UniProt O95865)	0.061	0.0115
DHX9_Q08211_1099_LQISHEAAACITGLR (UniProt Q08211)	0.136	0.171
DDAH2_O95865_11_CSHALIR (UniProt O95865)	0.0326	0.0102
CTU1_Q7Z7A3_144_SCCTFCGVLR (UniProt Q7Z7A3)	-0.353	-1.17
COLGALT1_Q8NBJ5_283_QAEVQMYVCNK (UniProt Q8NBJ5)	0.265	0.751
DENND3_A2RUS2_801_TECDLWHLMVK (UniProt A2RUS2)	-0.103	-0.116
DCXR_Q7Z4W1_58_ECPGIEPVCVDLGDWEATER (UniProt Q7Z4W1)	0.125	0.231
DESI1_Q6ICB0_108_GEAYNLFEHNCNTFSNEVAQFLTGR (UniProt Q6ICB0)	-0.076	-1.61
CYB5R4_Q7L1T6_278_CQLISK (UniProt Q7L1T6)	-0.0627	-0.00326
DEF6_Q9H4E7_266_GIIPLDAHCCVEVLPDRDGKR (UniProt Q9H4E7)	0.106	-0.227
DDX17_Q92841_166+199_GGDVCPKPVFAFHHANFPQYVMDVLMDQHFTEPTPIQCQGFPLALSGR (UniProt Q92841)	-0.28	-1.05
DBR1_Q9UK59_36_RGPGPVDLLLCCGDFQAVR (UniProt Q9UK59)	0.0792	-0.183
DDX3X_O00571_128_WCDKSDEDDWSK (UniProt O00571)	-0.303	-1.35
CSE1L_P55060_61_VCASVTFK (UniProt P55060)	-0.071	0.0214
COL15A1_P39059_965_GAIFPIPVRPHCK (UniProt P39059)	-0.0948	0.0369
DBNL_Q9UJU6-3_256_NEQGSTCASLQESAVHPR (UniProt Q9UJU6)	-0.341	-0.167
DDX52_Q9Y2R4_342_TGFRDQLASIFLACTSHK (UniProt Q9Y2R4)	0.00973	0.189
